# Results as given in the supplement of paper PMC8728848.
# Only a selection was taken, and the strongest signals are over-represented in it overall.
# B1: Malectin (Xenopus laevis), Q6INX3 (protein)
# chain: SGLADKVIWAVNAGGESHVDVHGIHYRKDPLEGRVGRASDYGMKLPILRSNPEDQVLYQTERYNEDSFGYDIPIKEEGEYVLVLKFAEVYFAQSQQKVFDVRVNGHTVVKDLDIFDRVGHSTAHDEIIPISIKKGKLSVQGEVSTFTGKLSVEFVKGYYDNPKVCALFIMKGTADDVPMLQPHPGLE
# Columns and labels:
# Experiment in all cases: glycan array binding signal (z-score within array); higher = stronger binding
# Details in all cases: glycan notation: IUPAC condensed, linker removed
# [1] = biological target: Ara(a1-5)Ara(a1-5)Ara(a1-5)Ara(a1-5)Ara(a1-5)Ara
# Outline: (§1)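 The Consortium for Functional Glycomics database supplied 3228 glycan arrays, of which those lacking an available protein sequence were dropped. The binding signal, a within-array Z-score, was averaged across arrays of the same protein sequence and across linkers. Negative scores can be read as non-binding.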
# [2] = biological target: Fuc(a1-2)Gal(b1-3)GlcNAc(b1-3)Gal(b1-4)Glc
# Outline: as §1
# [3] = biological target: Gal(b1-3)GlcNAc(b1-3)[Gal(b1-4)GlcNAc(b1-6)]Gal(b1-4)Glc
# Outline: as §1
# [4] = biological target: Gal(b1-4)GlcNAc(b1-3)[Gal(b1-4)GlcNAc(b1-6)]Gal(b1-4)GlcNAc(b1-3)[Gal(b1-4)GlcNAc(b1-6)]Gal(b1-4)GlcNAc(b1-3)[Gal(b1-4)GlcNAc(b1-6)]Gal(b1-4)GlcNAc(b1-3)[Gal(b1-4)GlcNAc(b1-6)]Gal(b1-4)GlcNAc(b1-3)Gal(b1-4)Glc
# Outline: as §1
# [5] = biological target: Gal3S(b1-3)[Fuc(a1-4)]GlcNAc(b1-3)Gal(b1-4)Glc
# Outline: as §1
# [6] = biological target: Gal3S(b1-4)GlcNAc(b1-3)Gal
# Outline: as §1
# [7] = biological target: Glc(a1-2)Glc(a1-3)Glc(a1-3)Man(a1-2)Man(a1-2)Man(a1-3)[Man(a1-3)[Man(a1-6)]Man(a1-6)]Man(b1-4)GlcNAc
# Outline: as §1
# [8] = biological target: Glc(a1-3)Glc
# Outline: as §1
# [9] = biological target: Glc(a1-3)Glc(a1-3)Man(a1-2)Man(a1-2)Man(a1-3)[Man(a1-3)[Man(a1-6)]Man(a1-6)]Man(b1-4)GlcNAc
# Outline: as §1
# [10] = biological target: Glc(a1-3)Man(a1-2)Man(a1-2)Man(a1-3)[Man(a1-2)Man(a1-3)[Man(a1-2)Man(a1-6)]Man(a1-6)]Man(b1-4)GlcNAc(b1-4)GlcNAc
# Outline: as §1
# [11] = biological target: Glc(a1-6)Glc
# Outline: as §1
# [12] = biological target: Glc(a1-6)Glc(a1-6)Glc(a1-6)Glc
# Outline: as §1
# [13] = biological target: Glc(a1-6)Glc(a1-6)Glc(a1-6)Glc(a1-6)Glc
# Outline: as §1
# [14] = biological target: Glc(a1-6)Glc(a1-6)Glc(a1-6)Glc(a1-6)Glc(a1-6)Glc
# Outline: as §1
# [15] = biological target: Glc(b1-4)Glc(b1-4)Glc(b1-4)Glc(b1-4)Glc(b1-4)Glc
# Outline: as §1
# [16] = biological target: GlcA3S(b1-3)Gal
# Outline: as §1
# [17] = biological target: GlcNAc(b1-3)[GlcNAc(b1-6)]Gal(b1-4)GlcNAc(b1-3)[GlcNAc(b1-6)]Gal(b1-4)GlcNAc(b1-3)Gal(b1-4)Glc
# Outline: as §1
# [18] = biological target: HexA(a1-3)GalNAc6S(b1-4)GlcA(b1-3)GalNAc6S
# Outline: as §1
# [19] = biological target: Man(a1-2)Man
# Outline: as §1
# [20] = biological target: Man(a1-3)[Man(a1-6)]Man(b1-4)GlcNAc(b1-4)GlcNAc
# Outline: as §1
# [21] = biological target: Man(b1-4)GlcNAc
# Outline: as §1
# [22] = biological target: Man6P(a1-3)Man(a1-3)Man(a1-3)Man(a1-2)Man
# Outline: as §1
# [23] = biological target: Neu5Ac(a2-3)Gal(b1-3)GalNAc(b1-4)[Neu5Ac(a2-3)]Gal(b1-4)Glc
# Outline: as §1
# [24] = biological target: Neu5Ac(a2-3)Gal(b1-3)[Fuc(a1-4)]GlcNAc
# Outline: as §1
# [25] = biological target: Neu5Ac(a2-3)Gal(b1-3)[Fuc(a1-4)]GlcNAc(b1-3)Gal(b1-4)Glc
# Outline: as §1
# [26] = biological target: Neu5Ac(a2-8)Neu5Ac
# Outline: as §1
# [27] = biological target: Neu5Ac9Ac(a2-6)Gal(b1-4)GlcNAc
# Outline: as §1
binder,measurement,setting,value
B1,glycan array binding signal (z-score),[1],-0.069
same,glycan array binding signal (z-score),[2],-0.068
same,glycan array binding signal (z-score),[3],-0.075
same,glycan array binding signal (z-score),[4],-0.066
same,glycan array binding signal (z-score),[5],-0.076
same,glycan array binding signal (z-score),[6],-0.076
same,glycan array binding signal (z-score),[7],0.052
same,glycan array binding signal (z-score),[8],0.041
same,glycan array binding signal (z-score),[9],8.46
same,glycan array binding signal (z-score),[10],-0.171
same,glycan array binding signal (z-score),[11],-0.214
same,glycan array binding signal (z-score),[12],0.133
same,glycan array binding signal (z-score),[13],0.876
same,glycan array binding signal (z-score),[14],1.32
same,glycan array binding signal (z-score),[15],-0.198
same,glycan array binding signal (z-score),[16],-0.074
same,glycan array binding signal (z-score),[17],-0.076
same,glycan array binding signal (z-score),[18],-0.074
same,glycan array binding signal (z-score),[19],-0.076
same,glycan array binding signal (z-score),[20],-0.072
same,glycan array binding signal (z-score),[21],-0.075
same,glycan array binding signal (z-score),[22],-0.075
same,glycan array binding signal (z-score),[23],-0.076
same,glycan array binding signal (z-score),[24],-0.076
same,glycan array binding signal (z-score),[25],-0.076
same,glycan array binding signal (z-score),[26],-0.073
same,glycan array binding signal (z-score),[27],-0.073
